# Source: PubChem BioAssay (several laboratories)
# Most compounds without a hit are left out; they make up all but 2.4% or so of the library.
# PfM18AAP inh – PfM18AAP inhibitors, malaria aminopeptidase, primary screen, biochemical, QFRET, recombinant enzyme. M18 aspartyl aminopeptidase (Plasmodium falciparum 3D7). H-Glu-NHMec fluorogenic cleavage. inhibition, % at 7.35 µM. actives 1.2% (n = 290,000);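 active = inhibition above the campaign mean inhibition over all tested compounds plus 3 SD, cut at about 28% in these data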;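 also: 0% = plate median of test compound wells and 100% = 2 mM ZnCl2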
# A3G deaminase – APOBEC3G DNA deaminase inhibitors, primary screen, biochemical, fluorescence, single-stranded DNA substrate, uHTS. recombinant A3G, ssDNA deamination FAM/TAMRA fluorescence. actives 0.28% (n = 330,000). inhibition, % at 20 µM. DNA dC->dU-editing enzyme APOBEC-3G (Homo sapiens), Q9HC16;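 active = inhibition of at least 40% at 20 µM, with no more than 30% in the related APOBEC3A deaminase screen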;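 also: plate controls were DMSO wells with A3G for no effect and wells lacking A3G enzyme for full effect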
# Target sequence (Q9HC16 whole entry, looked up): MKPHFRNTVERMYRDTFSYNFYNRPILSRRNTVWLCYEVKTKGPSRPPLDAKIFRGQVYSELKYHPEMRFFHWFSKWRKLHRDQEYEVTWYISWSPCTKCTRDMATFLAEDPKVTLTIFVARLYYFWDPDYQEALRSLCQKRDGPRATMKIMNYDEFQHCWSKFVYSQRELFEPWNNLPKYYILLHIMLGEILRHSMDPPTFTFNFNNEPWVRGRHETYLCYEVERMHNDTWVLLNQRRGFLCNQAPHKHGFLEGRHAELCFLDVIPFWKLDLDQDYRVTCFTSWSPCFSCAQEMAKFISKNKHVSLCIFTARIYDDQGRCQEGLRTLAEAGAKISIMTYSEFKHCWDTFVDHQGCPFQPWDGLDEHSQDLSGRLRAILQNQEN
# PfG6PD inh – PfG6PD enzyme inhibitors, primary screen, biochemical, fluorescence intensity, uHTS | glucose-6-phosphate dehydrogenase-6-phosphogluconolactonase (Plasmodium falciparum 3D7) | PfGluPho enzyme, NADPH resazurin-diaphorase fluorescence | inhibition, % at 20 µM | actives 0.78% (n = 350,000) | AID 504690, 2011;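 active = inhibition reaching at least a set limit at 20 µM in the primary screen, cut at about 59% in these data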;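 also: 0% = DMSO wells with substrate and 100% = DMSO wells lacking glucose-6-phosphate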
# A3A deaminase – APOBEC3A ssDNA deaminase inhibitors, primary screen, selectivity assay for APOBEC3G inhibitor project, biochemical, FAM/TAMRA oligo cleavage fluorescence; recombinant A3A, FAM/TAMRA ssDNA deamination fluorescence; inhibition, % at 20 µM; actives 0.41% (n = 330,000);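 active = at least 40% inhibition at 20 µM here, with at most 30% in a related deaminase screen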;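 also: plate controls were A3A with DMSO for no effect and wells lacking A3A enzyme for full effect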
# CR mimetic SO – reduction of superoxide in aged yeast, primary screen, HTS | AID 2690, 2010 | actives 0.18% (n = 330,000) | S. cerevisiae aged cells, superoxide DHE fluorescence; hits give low values | superoxide response (% of plate mean), % at 10 µM;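 active = superoxide response under a set limit, about three screen SD below normal, cut at about 65% in these data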;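 also: yeast aged for seven days with compound at 30 °C before DHE staining; 100% = average MFI of all compound-treated wells on the plate with controls excluded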
# PfGluPho conf – PfG6PD inhibitors, hit retest, confirmation, biochemical, fluorescence intensity, single concentration; shares compounds with PfG6PD inh; recombinant PfGluPho, NADPH-diaphorase-resazurin fluorescence; inhibition, % at 20 µM; actives 34% (n = 2,400);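 active = inhibition of at least 50% at 20 µM in any single replicate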;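 also: 0% = DMSO with substrate and 100% = DMSO lacking glucose-6-phosphate substrate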
# Diaph ctr 10uM – diaphorase inhibitors and chemical oxidizers, confirmation, counter-screen for P. falciparum G6PD inhibitor project, biochemical, fluorescence intensity, 10 µM NADPH; shares compounds with PfG6PD inh; diaphorase-coupled resazurin reduction, NADPH 10 uM; inhibition, % at 20 µM; actives 39% (n = 820); AID 504862, 2011;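 active = average inhibition reaching 50% or more with the compound at 20 µM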;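 also: resorufin red fluorescence formed as diaphorase reduces resazurin using NADPH; 0% = DMSO with enzyme and 100% = DMSO without enzyme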
# Diaph ctr 30uM – diaphorase inhibitors and chemical oxidizers, confirmation, counter-screen for P. falciparum G6PD inhibitor project, biochemical, fluorescence intensity, 30 µM NADPH | actives 29% (n = 820) | Diaphorase/resazurin coupled assay, resorufin fluorescence | shares compounds with PfG6PD inh | inhibition, % at 20 µM;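 active = inhibition averaging 50% or more, tested at 20 µM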;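 also: 0% = DMSO with enzyme and 100% = DMSO wells lacking diaphorase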
# The depositor's hits bear a star; / = no result shown.
SMILES,PfM18AAP inh,A3G deaminase,PfG6PD inh,A3A deaminase,CR mimetic SO,PfGluPho conf,others
C[C@@H]1CN([C@H](C)CO)C(=O)CCCn2nncc2CO[C@@H]1CN(C)C(=O)Nc1ccc2c(c1)OCO2,/,/,-5,/,/,/,
O=C(NCc1cccc(Cl)c1)c1ccc(S(=O)(=O)N2CCCCC2)cc1,/,/,6,/,/,/,
O=C(COC(=O)CCc1nc2ccccc2c(=O)[nH]1)Nc1ccccc1OC(F)F,/,-4,-1,4,113,/,
C#CCOCCOCCOCCNc1nc(N2CCN(C(=O)CCCCCCCCCCNC(=O)Cn3cc(CCCCCN)nn3)CC2)nc(N2CCN(C(=O)CCCCCCCCCCNC(=O)[C@H](CO)n3cc(CCCCCN)nn3)CC2)n1,/,-4,62*,-7,96,21,
O=C(Nc1ccnn1C1CCN(Cc2cccc(OCCO)c2)CC1)C1CC1,6,-8,-1,-8,105,/,
O=S(=O)(Nc1c(O)ccc2ccccc12)c1ccc(F)cc1,/,7,76*,1,115,40,
O=C1c2ccccc2C(Nc2ccc3c(c2)OCO3)N1Cc1ccc2c(c1)OCO2 (stereo unspecified),11,20,60*,-1,100,44,
COc1ccccc1NS(=O)(=O)c1c(C)[nH]c(C)c1C(=O)N1CCCC1,-10,1,-2,2,81,/,
O=C(NNC(=O)c1ccccc1OCc1ccccc1)c1ccccc1O,1,-7,90*,-4,118,69*,Diaph ctr 10uM=56*;Diaph ctr 30uM=56*
CCOC(=O)C(C)Sc1nc(N2CCOCC2)c2c(c1C#N)CC(C)(C)OC2 (stereo unspecified),/,-4,5,1,108,/,
Cc1noc(C)c1COC(=O)c1csc2c1CCC(C)C2 (stereo unspecified),/,-7,-26,-5,113,/,
O=C(NNC(=O)c1ccccc1OCc1ccc(F)cc1)c1ccccc1O,10,-6,120*,-4,114,70*,Diaph ctr 10uM=67*;Diaph ctr 30uM=50*
Cc1ccc(OCCn2cc(/C=C3\C(=O)NN(c4ccccc4)C3=O)c3ccccc32)cc1,1,-6,65*,-3,115,33,
COC(=O)C1=C(C)N(Cc2ccccc2)C(=NCc2cccc(C(F)(F)F)c2)N[C@H]1c1cccc(C(F)(F)F)c1,/,-6,7,-2,89,/,
Cc1nc2ccccc2c(=O)[nH]1,5,-8,-6,-4,111,/,
Cc1ccc(S(=O)(=O)c2nc(S(C)(=O)=O)sc2N2CCC(C)CC2)cc1,-14,-7,16,-5,122,/,
CCOc1ccc(C(=O)CCC(=O)N2CCN(S(=O)(=O)c3cccc(F)c3)CC2)cc1,/,1,-3,-1,105,/,
CN(C)c1ccc2nc3ccc(=O)cc-3sc2c1,/,/,78*,/,/,49*,Diaph ctr 10uM=24;Diaph ctr 30uM=28
C#CCCc1cscc1/C=[N+](\[O-])c1ccc(C(=O)OCC)cc1,/,-7,116*,-2,83,103*,Diaph ctr 10uM=43;Diaph ctr 30uM=15
CCOC(=O)c1sc(=S)n(-c2ccc(C)cc2)c1N,29*,28,67*,-4,101,32,
O=[N+]([O-])c1cc(-c2ccc(C(=S)N3CCOCC3)o2)ccc1Cl,18,4,69*,-3,102,41,
CC(C)c1ccc(N(CC(=O)NC2CCCCC2)C(=O)CCC(=O)Nc2ccccn2)cc1,1,-5,9,-1,92,/,
CCOC(=O)/C(=N/Nc1ccc(OC)cc1)N1CCCc2ccccc21,5,-14,112*,-5,82,58*,Diaph ctr 10uM=56*;Diaph ctr 30uM=51*
O=C(CSc1ccccn1)Nc1nonc1[N+](=O)[O-],24,24,112*,1,94,110*,Diaph ctr 10uM=87*;Diaph ctr 30uM=91*
